# Source: PubChem BioAssay (NCATS)
# Unmarked numbers belong to inactive results. Records with an inconclusive call do not appear. Calls of active or inactive are those of the source. Unless noted, calls follow the shape of the dose curve; as a rule, active = well fitted curve in either direction with a large enough effect (not every such curve was filed as active); inconclusive = small, poorly fitted or top-dose-only effect, or another doubt; inactive = flat fitted curve, though single readings scatter.
# Columns and labels:
# [1] = target: Lysosomal acid glucosylceramidase (Homo sapiens) (UniProt P04062); experiment: Glucocerebrosidase-p2 (AID 348; in the data active = potency below about 10 µM; also: potency is read from the fitted curve at half-maximal effect); details: purified GBA, blue fluorogenic substrate, 40 min
# Sequence of Lysosomal acid glucosylceramidase (Homo sapiens) (P04062 whole entry, looked up): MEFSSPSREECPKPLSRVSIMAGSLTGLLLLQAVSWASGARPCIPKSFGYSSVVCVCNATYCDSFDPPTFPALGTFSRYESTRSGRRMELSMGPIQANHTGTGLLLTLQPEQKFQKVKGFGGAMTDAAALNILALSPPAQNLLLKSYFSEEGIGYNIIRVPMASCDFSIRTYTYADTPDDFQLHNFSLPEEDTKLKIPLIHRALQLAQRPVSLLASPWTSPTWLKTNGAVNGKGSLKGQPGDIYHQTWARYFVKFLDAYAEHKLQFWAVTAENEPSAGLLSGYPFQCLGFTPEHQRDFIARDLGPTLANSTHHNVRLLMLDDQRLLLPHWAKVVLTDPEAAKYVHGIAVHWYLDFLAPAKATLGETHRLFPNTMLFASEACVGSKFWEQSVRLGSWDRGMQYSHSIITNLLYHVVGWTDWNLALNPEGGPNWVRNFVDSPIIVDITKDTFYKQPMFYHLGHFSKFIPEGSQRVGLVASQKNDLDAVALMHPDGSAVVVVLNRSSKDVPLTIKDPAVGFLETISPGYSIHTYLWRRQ
# In short: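 Normal human glucocerebrosidase (0.2 nM) with blue fluorogenic substrate (80 uM final) in citrate/phosphate pH 5.9 with 10mM sodium taurocholate, 0.01% tween-20; 40 min RT, NaOH/glycine stop; fluorescence Ex 365/Em 440; AC50 from a titration from 0.6 nM upwards.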
# [2] = AP1 Signaling Pathway (AID 357); details: ME-180 AP-1-bla reporter, EGF-induced, beta-lactamase ratio, 5 h; at 7.69 µM (top of the series) unless noted;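 also: ME-180 reporter cells stimulated with EGF at its EC50 level; % is scaled to controls: 0 for no effect and ±100 for the full control effect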
# In short: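 Modulation of EGF-driven AP-1 transcription was assessed with a beta-lactamase reporter in ME-180 cells. Compound and EC50 EGF were co-incubated 5 hours at 37 °C before 2.5-hour CCF4 loading at room temperature and dual-emission reading.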
# [3] = target: Cytochrome P450 1A2 (Homo sapiens) (UniProt P05177); experiment: p450-cyp1a2 (AID 410; calls by dose curve; also: potency is read from the fitted curve at half-maximal effect;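 as to activity change, negative = inhibition: -100% = full effect of reference inhibitor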); details: recombinant CYP1A2, luciferin-ME demethylation, luminescence; series mostly up to 11.4 µM
# Sequence of Cytochrome P450 1A2 (Homo sapiens) (P05177 whole entry, looked up): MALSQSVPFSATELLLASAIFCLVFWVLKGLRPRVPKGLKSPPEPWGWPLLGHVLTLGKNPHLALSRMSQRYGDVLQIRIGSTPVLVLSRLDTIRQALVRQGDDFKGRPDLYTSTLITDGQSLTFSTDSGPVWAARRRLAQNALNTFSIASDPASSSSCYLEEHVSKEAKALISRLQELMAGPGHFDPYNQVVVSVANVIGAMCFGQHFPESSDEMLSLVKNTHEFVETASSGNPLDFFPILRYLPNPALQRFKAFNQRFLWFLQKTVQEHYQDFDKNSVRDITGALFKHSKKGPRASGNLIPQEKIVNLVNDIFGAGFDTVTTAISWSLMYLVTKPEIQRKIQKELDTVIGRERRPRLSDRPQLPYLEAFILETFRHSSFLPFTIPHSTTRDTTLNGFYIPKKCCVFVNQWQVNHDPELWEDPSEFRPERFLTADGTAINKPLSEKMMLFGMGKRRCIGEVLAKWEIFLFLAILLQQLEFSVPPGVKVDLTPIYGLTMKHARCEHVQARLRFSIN
# In short: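 Luminescent demethylation readout: Luciferin-ME (100uM, equal to Km) turned over by 20nM CYP1A2 for 60 min at room temperature after NADPH regeneration addition, following 10 min compound preincubation. Normalization used 57 uM furafylline as full inhibition.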
# [4] = NFAT Signaling Pathway (AID 444); details: Jurkat NFAT-bla M1, carbachol, beta-lactamase ratio, 5 h; at 7.69 µM (top of the series) unless noted;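 also: carbachol stimulus at about its EC50 of 1 µM final; % is scaled to controls: 0 for no effect and ±100 for the full control effect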
# In short: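 Jurkat cells with NFAT-driven β-lactamase reporter and co-expressed M1 receptor, stimulated with carbachol (final 1 uM, ~EC50), compound titration, 5 h at 37 °C. CCF4 loaded 1 h at RT; 460/530 nm ratio gave %activity and AC50.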
# [5] = Stat Signaling Pathway (AID 446); details: ME-180 SIE beta-lactamase reporter, IL-6 stimulated, 5 h; at 7.69 µM (top of the series) unless noted;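 also: ME-180 cervical cancer cells given 40 pM IL-6 alongside compound; SIE-controlled beta-lactamase reporter measured as 460/530 nm FRET emission ratio; % is scaled to controls: 0 for no effect and ±100 for the full control effect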
# In short: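 Compound effects on IL-6-induced STAT reporter activity were measured in ME-180 cells. After overnight culture, cells were co-treated with 40 pM IL-6 for 5 hrs before beta-lactamase substrate loading at room temperature.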
# [6] = target: Glucocorticoid receptor (Homo sapiens) (UniProt P04150); experiment: GR-GFP Redistribution (AID 450;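 active = compounds whose dose series gives a full or clear partial fitted curve of increased nuclear translocation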; also: potency is read from the fitted curve at half-maximal effect); details: U2OS GR-GFP nuclear translocation, laser cytometry, 2 h
# Sequence of Glucocorticoid receptor (Homo sapiens) (P04150 whole entry, looked up, the tested form may be a part): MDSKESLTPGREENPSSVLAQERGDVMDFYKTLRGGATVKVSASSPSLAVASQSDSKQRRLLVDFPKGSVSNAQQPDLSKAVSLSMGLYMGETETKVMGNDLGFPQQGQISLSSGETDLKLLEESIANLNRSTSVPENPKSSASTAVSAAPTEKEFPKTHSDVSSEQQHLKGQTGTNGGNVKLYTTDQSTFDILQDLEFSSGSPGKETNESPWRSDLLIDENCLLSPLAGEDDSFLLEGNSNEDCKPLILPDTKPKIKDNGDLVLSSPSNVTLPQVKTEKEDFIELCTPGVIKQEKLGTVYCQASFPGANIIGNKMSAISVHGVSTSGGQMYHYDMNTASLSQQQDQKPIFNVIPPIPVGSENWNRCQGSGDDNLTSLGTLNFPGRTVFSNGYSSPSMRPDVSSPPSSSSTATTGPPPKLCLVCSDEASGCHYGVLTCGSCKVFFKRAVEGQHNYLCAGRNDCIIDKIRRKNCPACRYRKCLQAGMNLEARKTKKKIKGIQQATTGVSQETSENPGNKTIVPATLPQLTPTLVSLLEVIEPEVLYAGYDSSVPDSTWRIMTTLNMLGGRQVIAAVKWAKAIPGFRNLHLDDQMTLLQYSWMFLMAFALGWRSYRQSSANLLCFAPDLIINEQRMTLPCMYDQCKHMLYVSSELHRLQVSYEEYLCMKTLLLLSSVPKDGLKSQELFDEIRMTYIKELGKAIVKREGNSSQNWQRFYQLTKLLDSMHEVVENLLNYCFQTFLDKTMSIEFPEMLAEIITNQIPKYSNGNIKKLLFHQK
# [7] = target: Glucocorticoid receptor (Homo sapiens) (UniProt P04150); experiment: GR-EFC Redistribution (AID 451; calls by dose curve; also: potency is read from the fitted curve at half-maximal effect); details: CHO-K1 GR-EFC translocation, beta-gal luminescence, 2 h
# In short: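 CHO-K1 cells expressing nuclear EA and GR-ED fragments of b-gal; compounds titrated up to 46 uM final, 2 h at 37 C. GR nuclear translocation read as complemented b-gal luminescence after 1 h RT detection.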
# [8] = target: 3',5'-cyclic-AMP phosphodiesterase 4B (Homo sapiens) (UniProt Q07343); experiment: qHTS Assay for Inhibitors of PDE-IV (AID 607; active = well fitted activation curve with a large enough effect in the main read-out, with a control signal flat, not every such curve was filed as active; also: % of control where 0% means no effect); details: HEK293 ACTOne CNG channel cells, membrane potential fluorescence; series mostly up to 22.9 µM
# Sequence of 3',5'-cyclic-AMP phosphodiesterase 4B (Homo sapiens) (Q07343 whole entry, looked up): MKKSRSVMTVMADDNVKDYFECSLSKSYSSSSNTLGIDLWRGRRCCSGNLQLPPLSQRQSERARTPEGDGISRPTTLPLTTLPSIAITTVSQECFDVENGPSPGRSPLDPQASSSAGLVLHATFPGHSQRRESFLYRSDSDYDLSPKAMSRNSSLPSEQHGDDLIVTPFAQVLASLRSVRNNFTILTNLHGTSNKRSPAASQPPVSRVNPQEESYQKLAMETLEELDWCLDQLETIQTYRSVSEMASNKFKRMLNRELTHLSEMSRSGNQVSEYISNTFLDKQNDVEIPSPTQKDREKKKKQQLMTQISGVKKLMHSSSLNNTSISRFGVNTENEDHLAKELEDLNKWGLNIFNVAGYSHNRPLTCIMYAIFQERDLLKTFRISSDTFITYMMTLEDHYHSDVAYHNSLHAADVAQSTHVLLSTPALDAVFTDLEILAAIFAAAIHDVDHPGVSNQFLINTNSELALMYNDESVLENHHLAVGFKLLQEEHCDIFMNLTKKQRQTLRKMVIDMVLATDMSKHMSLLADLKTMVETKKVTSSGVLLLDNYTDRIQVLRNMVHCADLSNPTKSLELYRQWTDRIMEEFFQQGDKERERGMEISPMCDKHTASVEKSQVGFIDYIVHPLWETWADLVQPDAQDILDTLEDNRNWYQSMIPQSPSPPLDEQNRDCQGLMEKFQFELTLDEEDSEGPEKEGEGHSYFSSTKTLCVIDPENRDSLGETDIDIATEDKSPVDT
# In short: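 ACTOne HEK293 cells carry a modified cAMP-gated CNG channel and express endogenous PDE4; plated 1000 cells/well, compounds up to 22.9 uM final. Membrane-potential dye fluorescence (ex 535/em 590) was read; parental cells received 10 uM forskolin + 100 uM RO 20-1724.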
# [9] = target: Cytochrome P450 2C9 (Homo sapiens) (UniProt P11712); experiment: qHTS Assay for Inhibitors and Substrates of Cytochrome P450 2C9 (AID 883; active = well fitted curve in the direction sought with a large enough effect; an effect the other way counts as inactive or inconclusive; also: potency is read from the fitted curve at half-maximal effect; nearly all actives have a fitted effect of over 60% in size); details: recombinant CYP2C9, luciferin-H luminescence, 60 min; series mostly up to 11.4 µM
# Sequence of Cytochrome P450 2C9 (Homo sapiens) (P11712 whole entry, looked up): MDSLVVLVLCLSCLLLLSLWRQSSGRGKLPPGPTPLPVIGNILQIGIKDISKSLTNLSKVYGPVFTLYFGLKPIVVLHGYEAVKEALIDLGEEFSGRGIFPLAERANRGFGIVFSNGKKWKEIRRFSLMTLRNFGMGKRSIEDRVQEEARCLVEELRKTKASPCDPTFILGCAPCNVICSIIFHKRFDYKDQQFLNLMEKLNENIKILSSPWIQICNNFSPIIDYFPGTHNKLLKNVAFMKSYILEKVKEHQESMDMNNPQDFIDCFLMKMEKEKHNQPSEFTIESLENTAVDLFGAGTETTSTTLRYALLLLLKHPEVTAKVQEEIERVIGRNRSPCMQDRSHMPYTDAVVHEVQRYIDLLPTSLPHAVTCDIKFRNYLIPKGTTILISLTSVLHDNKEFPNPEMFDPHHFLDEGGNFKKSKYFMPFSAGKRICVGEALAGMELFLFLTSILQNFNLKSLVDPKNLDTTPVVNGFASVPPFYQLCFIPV
# In short: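 10nM CYP2C9 + 100uM Luciferin-H (=KM), 25mM KPO4; cpd 10 min 37C; NADPH regen, 60 min 37C; stop/detect with P450 Glo-Buffer 20 min; luminescence. Norm. to 57uM sulphaphenazole as full inhibition.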
# [10] = target: Mitogen-activated protein kinase 10 (Mus musculus) (UniProt Q61831); experiment: JNK3 AlphaScreen Assay (AID 530); details: JNK3 lysate, c-Jun phosphorylation; series mostly up to 11.4 µM;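 also: kinase came from lysate of stimulated human HepG2 cells; signal reports phosphorylation of biotinylated GST-cJun 1-79 at Ser73 with 10 µM ATP; % is scaled to controls: 0 for no effect and ±100 for the full control effect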
# In short: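 Activity was read by AlphaScreen after JNK3-containing HepG2 lysate (cytokine pre-activated) phosphorylated biotinylated GST-cJun with 10 uM ATP at room temperature. Phospho-Ser73 cJun antibody with Protein-A acceptor beads provided detection.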
# [11] = target: Cytochrome P450 2C19 (Homo sapiens) (UniProt P33261); experiment: qHTS Assay for Inhibitors and Substrates of Cytochrome P450 2C19 (AID 899; active = well fitted curve in the direction sought with a large enough effect; an effect the other way counts as inactive or inconclusive; also: nearly all actives have a fitted effect of over 60% in size; also: potency is read from the fitted curve at half-maximal effect); details: recombinant CYP2C19, luciferin-H EGE luminescence; series mostly up to 11.4 µM
# Sequence of Cytochrome P450 2C19 (Homo sapiens) (P33261 whole entry, looked up): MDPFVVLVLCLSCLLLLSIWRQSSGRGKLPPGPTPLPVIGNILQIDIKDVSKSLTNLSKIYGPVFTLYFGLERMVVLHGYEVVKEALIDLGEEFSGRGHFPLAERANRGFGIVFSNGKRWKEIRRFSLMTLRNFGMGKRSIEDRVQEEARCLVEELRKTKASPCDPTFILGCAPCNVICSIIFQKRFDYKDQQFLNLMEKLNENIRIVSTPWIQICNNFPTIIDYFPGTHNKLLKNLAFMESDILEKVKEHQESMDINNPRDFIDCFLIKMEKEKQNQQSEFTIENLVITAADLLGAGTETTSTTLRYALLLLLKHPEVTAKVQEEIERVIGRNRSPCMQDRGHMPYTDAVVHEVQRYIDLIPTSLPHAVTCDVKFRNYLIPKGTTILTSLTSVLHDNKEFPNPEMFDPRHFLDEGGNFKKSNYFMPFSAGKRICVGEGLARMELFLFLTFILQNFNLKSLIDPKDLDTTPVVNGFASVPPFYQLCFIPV
# In short: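 Luminescent read-out of luciferin formed from Luciferin-H EGE (10uM, equal to KM). Enzyme 5nM in 50mM KPO4; compound added, 10 min at 37C, then NADPH regenerating system for 60 min at 37C. Full inhibition defined by 57uM ketoconazole.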
# [12] = target: Cytochrome P450 3A4 (Homo sapiens) (UniProt P08684); experiment: qHTS Assay for Inhibitors and Substrates of Cytochrome P450 3A4 (AID 884; active = well fitted curve in the direction sought with a large enough effect; an effect the other way counts as inactive or inconclusive; also: nearly all actives have a fitted effect of over 50% in size; also: potency is read from the fitted curve at half-maximal effect); details: recombinant CYP3A4, Luciferin-PPXE luminescence; series mostly up to 57.1 µM
# Sequence of Cytochrome P450 3A4 (Homo sapiens) (P08684 whole entry, looked up): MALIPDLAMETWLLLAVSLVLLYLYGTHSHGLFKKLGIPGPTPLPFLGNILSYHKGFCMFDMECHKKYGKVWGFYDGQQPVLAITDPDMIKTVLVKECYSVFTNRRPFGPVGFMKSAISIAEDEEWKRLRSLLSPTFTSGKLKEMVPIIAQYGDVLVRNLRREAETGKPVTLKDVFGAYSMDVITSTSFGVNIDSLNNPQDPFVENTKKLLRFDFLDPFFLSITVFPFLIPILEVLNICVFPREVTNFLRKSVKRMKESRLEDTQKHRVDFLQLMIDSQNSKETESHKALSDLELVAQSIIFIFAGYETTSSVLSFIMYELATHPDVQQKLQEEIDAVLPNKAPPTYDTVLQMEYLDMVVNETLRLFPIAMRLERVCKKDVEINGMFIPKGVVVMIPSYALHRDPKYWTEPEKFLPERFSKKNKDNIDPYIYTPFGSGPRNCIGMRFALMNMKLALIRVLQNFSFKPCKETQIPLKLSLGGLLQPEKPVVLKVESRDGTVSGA
# In short: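 Luminescent readout of luciferin produced by CYP3A4 (20 nM) dealkylation of Luciferin-PPXE, 25 uM (its KM). NADPH-driven reaction ran 60 min at RT after 10 min compound preincubation; data scaled to 57 uM ketoconazole as 100% inhibition.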
# [13] = target: Cytochrome P450 2D6 (Homo sapiens) (UniProt P10635); experiment: qHTS Assay for Inhibitors and Substrates of Cytochrome P450 2D6 (AID 891; active = well fitted curve in the direction sought with a large enough effect; an effect the other way counts as inactive or inconclusive; also: potency is read from the fitted curve at half-maximal effect; nearly all actives have a fitted effect of over 60% in size); details: recombinant CYP2D6, luciferin-ME EGE luminescence; series mostly up to 11.4 µM
# Sequence of Cytochrome P450 2D6 (Homo sapiens) (P10635 whole entry, looked up): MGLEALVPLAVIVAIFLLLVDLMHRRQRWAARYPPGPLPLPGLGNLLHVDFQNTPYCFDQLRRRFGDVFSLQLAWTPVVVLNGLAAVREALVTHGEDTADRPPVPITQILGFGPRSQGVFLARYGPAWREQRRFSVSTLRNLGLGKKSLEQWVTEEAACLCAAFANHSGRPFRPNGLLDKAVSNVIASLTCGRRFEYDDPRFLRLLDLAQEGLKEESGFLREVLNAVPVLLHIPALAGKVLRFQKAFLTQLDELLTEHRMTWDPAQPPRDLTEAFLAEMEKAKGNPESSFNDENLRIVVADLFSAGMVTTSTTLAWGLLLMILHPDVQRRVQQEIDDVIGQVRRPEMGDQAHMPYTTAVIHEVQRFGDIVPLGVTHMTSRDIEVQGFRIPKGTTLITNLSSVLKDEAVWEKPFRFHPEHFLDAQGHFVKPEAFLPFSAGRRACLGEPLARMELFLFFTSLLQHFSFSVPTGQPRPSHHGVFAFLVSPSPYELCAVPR
# In short: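 Luminescent read-out of luciferin formed by 5 nM human CYP2D6 demethylating 30 uM Luciferin-ME EGE (Km level) over 60 min at room temperature after NADPH regeneration addition. Data normalized to full inhibition by 1.43 uM quinidine.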
# [14] = target: Cytochrome P450 3A4 (Homo sapiens) (UniProt P08684); experiment: qHTS Assay for Activators of Cytochrome P450 3A4 (AID 885; active = well fitted curve in the direction sought with a large enough effect; an effect the other way counts as inactive or inconclusive; also: nearly all actives have a fitted effect of over 65% in size); details: recombinant CYP3A4, Luciferin-PPXE luminescence, 60 min; series mostly up to 11.4 µM
# In short: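 CYP3A4 activity: Luciferin-PPXE O-dealkylation, 25uM substrate, 200mM KPO4, RT throughout. Read-out is luciferase luminescence; higher values reflect activation.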
# [15] = qHTS Assay for Identification of Small Molecule Agonists for Hypoxia Response Element Signaling Pathway (AID 914; active = well fitted activation curve with a large enough effect in the signal ratio, with a control signal flat, not every such curve was filed as active; the % refers to the signal ratio; also: % of control where 0% means no effect); details: ME-180 (cervical carcinoma) HRE-bla reporter, beta-lactamase ratio, CoCl2, 17 h; activation: active compounds read high
# In short: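 HRE-bla ME-180 assay for agonist-like enhancement of an EC50 CoCl2 stimulus: 17 h at 37 degrees Celsius, CCF4 for 2.5 h, ratiometric 460/530 nm signal converted to %Activity and fitted to AC50.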
Structure (SMILES),Potency [1],"activity change, negative = inhibition [2]","activity change, negative = inhibition [3]","activity change, negative = inhibition [4]","activity, negative = inhibition [5]",Potency [6],Potency [7],Potency [8],Potency [9],Potency [3],Potency [10],Potency [11],"activity change, negative = inhibition [12]",Potency [13],Potency [12],Potency [14],activation [15]
O=C1C(=O)c2ccccc2C(O)=C1C(CCc1ccccc1)C1=C(O)c2ccccc2C(=O)C1=O,> 11.4 µM,-6.25%,-21.3% [at 2.29 µM],6.66%,-1.13%,> 46 µM,> 9.22 µM,inactive,3.16 µM (active),,,,,,,,
Oc1c(Br)cc(CN(Cc2cc(Br)c(O)c(Br)c2)C2CCCCC2)cc1Br,> 11.4 µM,11.3%,-5.7% [at 2.29 µM],-14%,-10.4%,> 46 µM,> 9.22 µM,inactive,,,,,,,,,
CN(CCO)Cc1ncccc1O,> 11.4 µM,-2.61%,-10% [at 2.29 µM],14.9%,12.9%,> 46 µM,> 9.22 µM,inactive,,,,,,,,,
O=C(O)CC12C[C@H]3C[C@@H](CC(O)(C3)C1)C2,> 11.4 µM,9.34%,,-2.52%,-1.43%,> 46 µM,> 9.22 µM,inactive,,inactive,,,,,,,
O=C(O)c1ccc(C(=O)O)c(C(=O)O)c1.[NH-][C@@H]1CCCC[C@@H]1[NH-].[Pt],> 11.4 µM,0.428%,,-9.87%,-6.09%,> 46 µM,> 9.22 µM,inactive,,inactive,,,,,,,
N=C(N)SCC(=O)O,> 11.4 µM,-10.2%,-10.2% [at 2.29 µM],6.44%,-4.57%,> 46 µM,> 9.22 µM,,,,inactive,inactive,,,,,
CC(=O)OCC(=O)[C@]12OC(C)(C)O[C@@H]1C[C@H]1[C@H]3CC=C4C[C@@H](O)CC[C@]4(C)[C@H]3CC[C@]12C,> 11.4 µM,8.77%,,-9.45%,5.43%,> 46 µM,> 9.22 µM,,,inactive,inactive,,69.9% [at 11.4 µM],,,,
N#CCCn1c(=O)c(-c2ccccc2)nc2cnc(Oc3cccc(Cl)c3)nc21,> 11.4 µM,-25.4%,,-23.9%,-4.6%,> 9.22 µM,> 46 µM,inactive,,2.51 µM (active),,,,,,,
O[C@@H](COc1ccc(Cl)cc1Cl)CN1CCCC1,> 11.4 µM,7.86%,,2.25%,4.26%,> 46 µM,> 9.22 µM,,,5.01 µM (active),inactive,,,0.316 µM (active),,,
COc1ccccc1CCn1c(=O)c(-c2ccccc2)nc2cncnc21,> 11.4 µM,-5.11%,,-9.96%,-0.776%,> 9.22 µM,> 46 µM,,5.01 µM (active),1 µM (active),inactive,0.631 µM (active),,,3.98 µM (active),inactive,
COc1ccc(-n2c(=O)c(C)nc3cnc(Nc4cccc(OC)c4)nc32)cc1,> 11.4 µM,-25.7%,,10.5%,-24.1%,> 9.22 µM,> 46 µM,,,15.8 µM (active),inactive,,,,,inactive,
O=C1C[C@H]2C(=O)[C@@H]1[C@@H](C(=O)O)[C@H]2C(=O)O,> 11.4 µM,5.27%,,7.84%,-5.86%,> 46 µM,> 9.22 µM,inactive,,inactive,,,,,,,
CC(C)N(CC(=O)O)CC(=O)O,> 11.4 µM,11.5%,,4.66%,10.4%,> 46 µM,> 9.22 µM,inactive,,inactive,,,,,,,
Cc1ncc(CN=Cc2ccc(Cl)cc2)c(N)n1,> 11.4 µM,-0.312%,,23.1%,3.08%,> 46 µM,> 9.22 µM,inactive,,5.01 µM (active),,,,,,,
CCCCn1cnc2c(c(CC#N)nn2-c2ccccc2)c1=N,> 11.4 µM,-12%,,-1.01%,-0.662%,> 46 µM,> 9.22 µM,,,1 µM (active),inactive,,,0.398 µM (active),,,16.2%
